High-throughput results from PubChem BioAssay.
CHT inh: inhibits the human high affinity choline transporter | B-score at 10 µM | CHT-expressing cells, membrane potential dye, choline response; active compounds read low | hit rate 0.86% among 310,000 | AID 488975;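 active = B-score over 3 SD under the library average, and starting fluorescence ratio not unusually high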;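 also: choline stimulus applied at its EC90 after an EC20 pre-addition; B-score computed on integrated fluorescence ratio after choline addition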
TMEM16A inh: mouse TMEM16A channel inhibition, primary screen | Q8BHY3 | HEK293 TMEM16A/YFP iodide influx fluorescence, ionomycin | hit rate 1.2% among 310,000 | normalized B-score (activity score, 25-100; higher = stronger inhibition) at 10 µM;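 active = ratio plate-corrected score three or more library SD toward inhibition, starting fluorescence score within five deviations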;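 also: score derived from kinetic fluorescence span divided by baseline fluorescence per well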
TMEM16A act: mouse TMEM16A channel activation, primary screen. hit rate 0.3% among 340,000. HEK293 TMEM16A/YFP-H148Q/I152L, iodide quench fluorescence; active compounds read low. B-score at 10 µM. Q8BHY3;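 active = fluorescence-ratio B-score plate-corrected deviation score at least 3 library SD below zero, with starting fluorescence score within 5 deviations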;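 also: channel opened by trigger with iodide after compound preincubation; score built on the fluorescence ratio of max minus min over baseline; more negative score means more quench and so TMEM16A activation or potentiation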
IDE cell activ: boosts human insulin-degrading enzyme activity in HEK cells; P14735; FAbeta-B cleavage, fluorescence polarization; 0% vehicle, 100% cell-free pure enzyme wells; activation, % at 5.96 µM; hit rate 0.073% among 340,000; AID 493087;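 active = activation above the mean of all tested compounds plus 3 SD, set per screening campaign, cut at about 17% in these data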
IDE cell inh: inhibits human insulin-degrading enzyme in HEK cells. inhibition, % at 5.59 µM. FAbetaB cleavage, fluorescence polarization. hit rate 0.41% among 320,000. AID 434962. P14735;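 active = percent inhibition above the average of all tested compounds plus 3 SD, set per screening campaign, cut at about 16% in these data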;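 also: IDE supplied by intact live HEK cells; FP after avidin binding of uncleaved biotin substrate so inhibition keeps polarization high; 0% = DMSO wells and 100% = 60 µM reference IDE inhibitor Ii1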
CHT allo act: allosterically activates the human high affinity choline transporter. CHT-expressing cells, membrane potential dye, choline EC20; active compounds read high; LV-AA mutant CHT in HEK293 cells. B-score at 10 µM. AID 488977. hit rate 0.49% among 310,000. Q9GZV3;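 active = initial fluorescence not abnormally high and integrated response B-score, plate-corrected, over 3 SD above library mean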
IDE cell inh cf: confirmation of human insulin-degrading enzyme inhibitors in cells; shares compounds with IDE cell inh; HEK cells, FAbetaB cleavage, fluorescence polarization; inhibition, % at 5.59 µM; hit rate 51% among 1,200;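 active = mean inhibition across triplicate wells above the cutoff set by the earlier primary insulin-degrading enzyme screen, cut at about 16% in these data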;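 also: 0% = DMSO wells and 100% = 60 µM reference IDE inhibitor Ii1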
HEK cytotox: kills HEK cells in IDE inhibitor counter-screen; shares compounds with IDE cell inh; HEK293 cytotoxicity, ATP luminescence; inhibition, % at 5.59 µM; hit rate 28% among 1,200; AID 449730; in the data active = inhibition above about 22%;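 also: 0% = vehicle wells and 100% = reference cytotoxic drug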
The depositor's hits bear a star; i = inactive; . = no result shown. An excerpt weighted towards active compounds, which were near 2.7% of everything screened.

SMILES	CHT inh	TMEM16A inh	TMEM16A act	IDE cell activ	IDE cell inh	CHT allo act	IDE cell inh cf	HEK cytotox
Oc1ccccc1N=N/C(=N/Nc1ccccc1O)c1ccccc1	i	i	i	-0.2	2.4	i	.	.
CNC(=O)c1ccc(CN(C)CC(=O)Nc2ccccc2C(=O)NC2CC2)cc1	.	.	i	1.5	0.4	.	.	.
O=C(OCc1ccccc1)N(CCF)c1cn(Cc2ccccc2)c(=O)n(Cc2ccccc2)c1=O	.	.	i	3.7	.	.	.	.
C/C(=N/NC(=O)CN1CCN(Cc2ccccc2Cl)CC1)c1cccnc1	i	i	i	-7.4	23.4*	i	8.9	12.1
Cc1ccc(CNC(=O)[C@H](Cc2ccccc2)NC(=O)C2CCNCC2)cc1	i	i	i	3.7	3.4	i	.	.
COc1cc(/C=c2\s/c(=C(/C#N)C(=O)N3CCCC3)n(-c3ccccc3)c2=O)ccc1O	i	i	i	-120.4	28.2*	i	151.5*	29.5*
COc1ccc(C(C)=O)cc1CC(=O)Nc1ccc2c(c1)CCC2	i	i	i	3.6	1.0	i	.	.
c1ccc(CCNc2cnccn2)cc1	i	i	-4.68*	-0.9	-2.3	i	.	.
CN1C(=O)C(=O)/C(=C(/O)c2ccc(Br)cc2)C1c1ccccc1F (configuration not stated)	i	i	i	5.9	-3.0	i	.	.
Cc1ccc(C)c(OC(=O)C2CSC3(C)CCC(=O)N23)c1C (configuration not stated)	.	.	i	1.6	-4.4	.	.	.
COc1ccc(NC(=O)CN2C(=O)NC(c3ccccc3)(c3ccccc3)C2=O)cc1OC	i	i	i	4.9	5.2	i	.	.
O=c1oc2ccc(Br)cc2cc1-c1nc2ccccc2o1	i	i	i	-22.2	20.3*	i	73.3*	10.2
O=C(CN1CCN(Cc2ccccc2Cl)CC1)N/N=C/C=C/c1ccccc1[N+](=O)[O-]	i	i	i	-18.1	22.1*	i	9.6	12.1
COc1cc(C2CC(=O)Oc3cc(C)cc(C)c32)cc(OC)c1OC (configuration not stated)	.	.	.	0.0	.	.	.	.
O=C(CSc1nc2[nH]ncc2c(=O)n1-c1ccccc1Cl)N1CCCC1	i	i	i	-9.8	18.5*	i	6.8	8.4
Cc1ccc(-c2nc(CS(=O)CC(=O)NCCCc3ccccc3)c(C)o2)cc1 (configuration not stated)	i	i	i	-0.6	-0.6	i	.	.
Cn1cnnc1SCC(=O)N1N=C2/C(=C/c3ccco3)CCCC2C1c1ccco1 (configuration not stated)	i	i	i	-23.5	16.7*	i	9.5	12.5
CC1CCN(c2ccc3c(c2)S(=O)(=O)c2cccc(C(=O)NC[C@@H]4CCCO4)c2C3=O)CC1	.	.	i	-8.3	21.5*	.	20.8*	26.2*
C=CCN1C=CC(=C/C=C(/C#N)C(=O)OCC)C=C1	i	i	i	-43.4	43.5*	i	63.1*	11.3
O=C(COC(=O)Cc1ccc(Br)cc1)NCc1ccc2c(c1)OCO2	.	.	i	3.3	.	.	.	.
N#C/C(=C/c1ccc(-c2ccc(S(N)(=O)=O)cc2)o1)c1nc2ccccc2s1	i	i	i	-48.0	39.9*	i	77.8*	24.4*
Oc1[nH]c(=S)sc1C=C1N=c2ccccc2=N1	i	i	i	.	-0.4	i	.	.
CC1(c2ccc(OC(F)F)cc2)NC(=O)N(CC(=O)Nc2cccc(F)c2)C1=O (configuration not stated)	i	i	i	4.2	-1.8	i	.	.
C[C@@]12C(=O)N(CC3CCCO3)CC(=O)N1[C@H]1c3ccccc3OC[C@@H]1[C@@H]2c1ccccc1 (some centres not stated)	.	.	i	-1.9	-1.0	.	.	.
